# Data reported in PubChem BioAssay AID488969 (Vanderbilt High Throughput Screening Facility, 2010).
# Over roughly 110,000 compounds, “z-score” has its median near -0.1; the highest 2% begin near 2. Shown is part of a subset that was picked to be rich in the highest values. Active and inactive are the calls of the source.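 The calls were made as follows: active = z-score in the third read window above 3 or below -3; inactive = the rest.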
# Target: Metabotropic glutamate receptor 8 (Rattus norvegicus) (UniProt P70579)
# Experiment: mGluR8 Gi/Go-coupled signaling modulation – cell-based, rat, thallium flux, HTS, primary screen (AID 488969)
# Details: HEK293 rat mGluR8, GIRK (G protein-gated inwardly rectifying potassium channel) thallium flux, FluoZin2; at 10 µM; stronger effect = higher value; submaximal glutamate (EC20) added with thallium
# Chain of Metabotropic glutamate receptor 8 (Rattus norvegicus) (P70579 whole entry, looked up): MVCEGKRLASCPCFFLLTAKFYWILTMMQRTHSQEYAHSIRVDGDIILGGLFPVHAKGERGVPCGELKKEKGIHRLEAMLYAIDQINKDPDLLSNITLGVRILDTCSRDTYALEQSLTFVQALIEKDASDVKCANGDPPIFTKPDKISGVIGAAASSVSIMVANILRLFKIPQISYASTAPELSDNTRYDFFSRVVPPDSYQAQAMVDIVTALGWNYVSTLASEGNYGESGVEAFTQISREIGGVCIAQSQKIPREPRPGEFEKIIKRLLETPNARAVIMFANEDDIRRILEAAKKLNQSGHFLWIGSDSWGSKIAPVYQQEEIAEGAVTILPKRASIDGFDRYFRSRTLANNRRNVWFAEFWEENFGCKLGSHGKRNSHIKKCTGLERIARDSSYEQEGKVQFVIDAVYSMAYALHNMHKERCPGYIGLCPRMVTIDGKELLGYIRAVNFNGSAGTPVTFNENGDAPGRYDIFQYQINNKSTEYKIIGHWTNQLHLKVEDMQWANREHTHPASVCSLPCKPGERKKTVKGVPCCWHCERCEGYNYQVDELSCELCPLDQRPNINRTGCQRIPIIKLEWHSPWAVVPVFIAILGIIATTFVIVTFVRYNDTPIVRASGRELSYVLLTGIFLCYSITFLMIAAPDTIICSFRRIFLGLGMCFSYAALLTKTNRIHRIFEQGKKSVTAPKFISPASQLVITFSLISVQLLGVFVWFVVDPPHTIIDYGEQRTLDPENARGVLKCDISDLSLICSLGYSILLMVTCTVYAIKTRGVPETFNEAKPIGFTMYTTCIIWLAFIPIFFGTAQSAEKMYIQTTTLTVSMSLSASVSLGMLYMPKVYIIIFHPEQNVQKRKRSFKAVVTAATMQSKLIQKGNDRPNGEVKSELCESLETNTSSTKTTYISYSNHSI
row,Structure (SMILES),z-score
1,CC(=O)c1c(C)[nH]c(C(=O)N2CCN(C(=O)c3ccco3)CC2)c1C,-0.564
2,COc1cc(NC(=O)c2ccc3c(c2)OCO3)c2ncccc2c1,-0.168
3,COc1cc(/C=N/NC(=S)NCc2ccco2)cc(OC)c1OC,-0.66
4,O=C(CCl)N1c2ccccc2OCC1c1ccccc1 (configuration not stated),-0.994
5,CCOC(=O)Nc1sc2c(c1C#N)CCCC2,0.504
6,CCN(CC)C(=S)SCC(=O)Nc1nc(=O)c2ccccc2s1,5.2 (active)
7,COc1ccc(CCNC(=S)NC(=O)c2ccccc2)cc1OC,0.202
8,CCOc1cc(/C=N\NC(=O)c2ccc(NC(=O)CC)cc2)ccc1OC(=O)c1ccccc1,-0.103
9,C=CCN(CC=C)C(=S)NC(=O)c1ccc(C)c(Br)c1,15.3 (active)
10,Cc1ccc(Cl)cc1N1CCN(C(=O)CSc2nnc3n2C(C)(C)Cc2ccccc2-3)CC1,1.18
11,O=C(CNC1CCCCCC1)Nc1ccccc1N1CCCCC1,-0.23
12,CCOC(=O)c1ccc(N2C(=O)C3ON(c4ccccc4)C(c4ccco4)C3C2=O)cc1 (configuration not stated),-0.354
13,COCCCNC(=O)Cn1ncc2ccsc2c1=O,-0.327
14,O=C(c1ccc(Br)o1)N1CCN(Cc2ccc3c(c2)OCO3)CC1,-1.48
15,Cc1cccc(-n2c(-c3csc(C(C)C)c3)n[nH]c2=S)c1,2.87
16,O=C(Nc1nc(-c2ccccn2)cs1)C1CC1,0.0299
17,CC(=O)N(c1ccccc1)c1nc(C)cc(C)c1C#N,-0.111
18,COc1ccc(CC(=O)NCc2ccco2)cc1OC,-0.0499
19,O=C1OCCC1Sc1nc2cc(Cl)ccc2n1Cc1ccccc1 (configuration not stated),6.69 (active)
20,COc1cc(CN2CCCC(C)C2)cc([N+](=O)[O-])c1O (configuration not stated),-0.494
21,CC1CCCCC1n1c(=S)[nH]c2ccccc2c1=O (configuration not stated),16.2 (active)
22,Cc1nc2oc3c(NCc4ccccc4)ncnc3c2c2c1COC(C)(C)C2,-0.383
23,COC(=O)c1cc(NS(=O)(=O)c2ccc(NCc3cccnc3)c(N)c2)cc(C(=O)OC)c1,-0.104

row,Structure (SMILES),z-score
1,Cc1nc2oc3ccccc3c(=O)c2c(=O)n1Cc1ccccc1,1.14
2,COc1ccc(NS(=O)(=O)c2ccc(N3CCCC3)c(NC(=S)Nc3cccc(C)c3C)c2)cc1,0.291
3,CCC(=O)NC(=S)Nc1ccc(NC(=O)COc2ccc(Cl)cc2Cl)cc1,-0.124
4,CCOC(=O)C1=C(c2ccccc2)OC(N)=C(C#N)C1c1cccs1 (configuration not stated),0.288
5,CNC(=S)N(Cc1ccc2c(c1)OCO2)C1CC(=O)N(c2ccc(F)cc2)C1=O (configuration not stated),0.0865
6,CSc1ccc(/C=N/NC(=O)CN2CCN(Cc3ccccc3)CC2)cc1,-0.0744
7,C/C(=N/NC(=O)c1ccc2c(c1)OCO2)c1cccc(NC(=O)C(C)(C)C)c1,-0.191
8,O=[N+]([O-])c1ccc(-c2csc(N3CCc4ccccc4C3)n2)cc1,-0.0911
9,Cc1cccc(-c2n[nH]c(=S)n2/N=C/c2ccc(C)o2)c1,0.433
10,Cc1cccc(NC(=S)NC(C)CCc2ccccc2)c1 (configuration not stated),0.2
11,COc1ccc(C(OC(=O)c2cccs2)C(=O)NCC2CCCO2)cc1 (configuration not stated),8.22 (active)
12,N#C/C(=C/c1cn(-c2ccccc2)nc1-c1cccc(S(=O)(=O)N2CCOCC2)c1)C(=O)NCc1ccco1,-0.112
13,CCn1c(SCC(=O)c2ccc(NC(C)=O)c(OC)c2)nnc1-c1ccc(NS(C)(=O)=O)cc1,-0.0548
14,CCSc1nnc(NC(=O)CCc2ccccc2)s1,-0.278
15,Cc1cccc(C(C)(C)C)c1OCCOCCN1CCCC1,0.391
16,Cc1ccc(C)c(NC(=S)NNC(=O)c2csc3c2CCC(C)C3)c1 (configuration not stated),13.8 (active)
17,S=c1[nH]nc(-c2ccc3ccccc3n2)o1,-0.153
18,COC(=O)c1cc2sccc2n1CC(=O)N1CCCc2ccccc21,2.64
19,Cc1nc2ccc(S(=O)(=O)NCC(=O)N3CCOCC3)cc2s1,-0.0788
20,CCCc1nc(SCC(=O)Nc2nnc(CC)s2)c2c(C)c(C)sc2n1,-0.42
21,Clc1ccc2c(c1)C(C1=NCCN1)c1ccccc1CS2 (configuration not stated),0.865
22,CS(=O)(=O)c1ccc2nc(NC(=O)C3COc4ccccc4O3)sc2c1 (configuration not stated),0.303
23,CSc1ccc(/C=N/NC(=O)CNc2cccc3ccccc23)cc1,0.3

row,Structure (SMILES),z-score
1,COc1ccc(N/N=C(/C(N)=O)C2=NC(C)(C)Cc3ccccc32)cc1,-0.381
2,O=C(COC(=O)c1cccc([N+](=O)[O-])c1)NCc1ccc2c(c1)OCO2,-0.0402
3,CC(C)CCn1c(Cl)nc2c1c(=O)n(C)c(=O)n2C,2.04
4,CCc1cc2c(=O)c(-c3cnn(-c4ccccc4)c3)c(C)oc2cc1OCC(=O)Nc1ccc(F)c(F)c1,0.0216
5,COc1ccc(N(CC(=O)Nc2nccs2)S(=O)(=O)c2c(C)nn(C)c2C)cc1,0.0495
6,COc1ccc(-c2c3c([nH]c(=S)c2C#N)CCC3)cc1,2.17
7,Cc1[nH]c2ccccc2c1NC(=O)CN1CCN(Cc2ccc3c(c2)OCO3)CC1,-0.288
8,Cc1cc(N2CCOCC2)nc2ccc(NC(=O)CCC(=O)N3CCCC(C)C3)cc12 (configuration not stated),2.7
9,O=C(CNC(=O)c1ccccc1F)N/N=C/c1cc(Br)ccc1OC(=O)/C=C/c1ccco1,-0.338
10,CCOC(=O)c1c(NC(=S)Nc2ccc(F)cc2)sc2c1CCC2,-0.154
11,CC1=C/C(=N\OS(=O)(=O)c2ccccc2)C=CC1=O,3
12,CC1=CCC(C(=O)O)C(C(=O)Nc2nc3ccc(S(C)(=O)=O)cc3s2)C1 (configuration not stated),0.387
13,Cc1c(C(=O)Nc2ccccc2)cn2c(nc3ccccc32)c1C#N,-0.348
14,NC(=O)CSc1ncc(-c2ccccc2)[nH]1,0.142
15,CC(C)NS(=O)(=O)c1ccc(NC(=O)C2CC3C=CC2C3)cc1 (configuration not stated),-0.0807
16,C=CCn1c(=N)n(CC(=O)OCC)c2ccccc21,0.534
17,CCOc1ccc(Cn2ccnc2CCl)cc1[N+](=O)[O-],-0.00871
18,Cc1c(NC(=O)/C(C#N)=C/c2cccs2)c(=O)n(-c2ccccc2)n1C,0.559
19,COc1ccc(C2CC(c3ccc(Cl)c(Cl)c3)Nc3nc(N)nn32)cc1 (configuration not stated),3.08 (active)
20,Cn1c(=O)[nH]c(=O)c2c1nc(NCc1ccccc1)n2CCCc1ccccc1,-0.132
21,Cc1ccccc1C(=O)N1CCN(c2ccc([N+](=O)[O-])c(NCc3cccnc3)c2)CC1,-0.418
22,Cc1cccc(-c2nnn(Cc3nnc(NC(=O)c4ccccc4)s3)n2)c1,-0.0603
23,Nc1nnc(Cc2ccccc2)s1,-0.122

row,Structure (SMILES),z-score
1,CCC1CCCCN1S(=O)(=O)c1ccc(C(=O)Nc2nnc(-c3cccs3)o2)cc1 (configuration not stated),0.233
2,O=c1cc(NS(=O)(=O)c2ccccc2)nc(SCc2ccc(Cl)cc2)[nH]1,0.485
3,COc1cccc(C(=O)NC(=S)Nc2ccc3c4c(cccc24)CC3)c1,2.83
4,O=C(NC1CS(=O)(=O)CC1NCc1ccccc1)c1ccccc1 (configuration not stated),0.00939
5,CCN(CC)CCCN1C(=O)c2oc3ccccc3c(=O)c2C1c1cccs1 (configuration not stated),13.2 (active)
6,O=C(CCNc1ccccc1)c1cccc([N+](=O)[O-])c1,-0.134
7,CCCCc1nnc(NC(=O)CCSc2ccccc2)s1,0.0449
8,Cc1ccc(-c2nnn(CC(=O)N(c3ccccc3)C(C(=O)NC(C)(C)C)c3cccs3)n2)o1 (configuration not stated),-0.243
9,CCCCOC(=O)c1ccc(NC(=O)c2cnc3n(c2=O)CCS3)cc1,0.203
10,CC1(C)N=C(N)NC(Nc2ccc(Br)cc2)=N1,-0.00115
11,CCOC(=O)Cc1cc(-c2ccc(O)cc2)nc2ccc3ccccc3c12,0.0725
12,Cc1ccc(N(C(C)C(=O)Nc2ccc(S(=O)(=O)N3CCOCC3)cc2)S(C)(=O)=O)cc1 (configuration not stated),0.137
13,Cc1ccc(C)c(NC(=S)NNC(=O)c2csc(C(C)C)c2)c1,12 (active)
14,CCCCn1c(SCC(=O)NCc2ccco2)nc2c(sc3ccccc32)c1=O,-0.00992
15,COC(=O)c1cc(OC)c(OC)cc1NC(=S)Nc1cccc(Cl)c1,0.731
16,Cc1ccc(C(O)CN2C3=NCCCN3c3ccccc32)cc1 (configuration not stated),1.16
17,Cc1cccc(-c2noc(CCCC(=O)N3CCOCC3)n2)c1,-0.139
18,O=C(/C=C/Nc1ccccc1)c1ccccc1,0.219
19,COc1ccc(OC)c(NC(=O)C(Sc2ccccc2)c2ccccc2)c1 (configuration not stated),0.629
20,CCc1ccc(C(=O)NC(=S)Nc2ccc3c(c2)OCCO3)cc1,0.946
21,S=C(Nc1ccc(Cl)cc1)N1CCOCC1,0.122
22,COc1ccc(Cl)cc1NC(=O)NC(C)c1ccncc1 (configuration not stated),-0.275
23,O=C(NC1CCCCCC1)C1c2ccccc2C(=O)N1CCCN1CCOCC1 (configuration not stated),-0.316

row,Structure (SMILES),z-score
1,CCn1c(SCC(=O)Nc2nnc(C)s2)nnc1-c1ccco1,-0.0211
2,O=C(CCSCCC(=O)NCc1ccc(F)cc1)NCc1ccc(F)cc1,-0.471
3,CCOc1ccccc1N1CCN(C(=S)Nc2ccc(S(N)(=O)=O)cc2)CC1,-0.356
4,COc1ccc(CCNC(=O)c2cc(-c3ccccc3)on2)cc1OC,0.914
5,COC(=O)c1[nH]c2ccc(F)cc2c1NC(=O)CCN1CC(C)OC(C)C1 (configuration not stated),-0.0436
6,CCCNC(=O)C1CNc2ccccc2O1 (configuration not stated),-0.2
7,CCOc1cc(-c2conc2N)cc(OCC)c1OCC,0.888
8,O=C(Nc1cc([N+](=O)[O-])ccc1F)c1cccs1,-0.0753
9,CC(=O)c1cccc(NC(=O)c2ccco2)c1,-0.295
10,CCOC(=O)C(CC)Sc1nnc2c3cc(C)ccc3n(C)c2n1 (configuration not stated),-0.798
11,Cc1ccc2cc(COC(=O)c3ccncc3)c(=O)[nH]c2c1,-0.162
12,COC(=O)Cc1csc(Nc2ccccc2Cl)n1,0.0565
13,CCC(C)(C)n1nnnc1C(C(C)C)N1CCSCC1 (configuration not stated),0.805
14,CC12CCC(C(=O)N3CCCc4ccccc43)(CC1=O)C2(C)C (configuration not stated),3.5 (active)
15,O=C(NCc1ccccc1)/C(=N\O)c1ccccc1,0.503
16,O=S(=O)(c1ccc(Nc2ccc3c(c2)OCO3)nc1)N1CCOCC1,2.28
17,CCN(c1nc(C)cc(OC)n1)S(=O)(=O)c1ccccc1,-0.243
18,COc1cccc(-n2c(SCC(=O)NCCC3=CCCCC3)nc3n[nH]c(C)c3c2=N)c1,8.62 (active)
19,Cc1cccc(Oc2nc(-c3ccccc3)cc(C)c2S(C)(=O)=O)c1C,0.102
20,O=C(NCCCN1CCCC1)c1ccc(CSCc2cccc(Cl)c2)o1,3.42 (active)
